Screening results: PubChem BioAssay, several laboratories
Hits are enriched below; roughly 5.2% of the tested compounds scored in any of these assays.
SKN-1 inh: blocks SKN-1 activity in C. elegans; C. elegans VP596 Pgst-4::GFP/RFP ratio, acrylamide-induced, 24 h; inhibition, % at 21.8 µM; 360,000 tested, 0.49% active;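 active means interference check ratio from 0.5 to 1.5 plus GFP to RFP signal ratio inhibition reaching or exceeding a fixed threshold, cut at about 30% in these data, passing the limit was not always enough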
NadD block: blocks S. aureus nicotinate mononucleotide adenylyltransferase; inhibition, % at 20 µM; AID 602399; purified NadD enzyme, colorimetric absorbance read-out; 360,000 tested, 0.78% active; in the data active means inhibition above about 26%
SMARCA2 act: activators of SMARCA2 function; MG213 cells, MMTV-luciferase reporter, dexamethasone, overnight; activation, % at 9.1 µM; 370,000 tested, 1% active; AID 652017; in the data active means activation above about 7.8%
Vif imaging: blocks HIV Vif function | HEK293T cells, Vif self-association by quenched fluorescence, imaging, 24 h | inhibition, % at 7.49 µM | 340,000 tested, 0.35% active | AID 602346; in the data active means inhibition above about 50%, passing the limit was not always enough; inconclusive means no clear call, values can overlap the other calls; inactive means below about 31%
esBAF inh: blocks esBAF chromatin remodeling in mouse ES cells | Bmi1-luciferase knock-in reporter, 24 h; 100% = twice the neutral-well signal | 350,000 tested, 2% active | reporter increase, % at 12.5 µM | AID 602393; in the data active means activation above about 40%; inconclusive means no clear call, values can overlap the other calls;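 further: a rise in the Bmi1 reporter signal indicates esBAF inhibition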
NR3A LBD binder: modulates the human NR3A ligand-binding domain | 340,000 tested, 2.5% active | NR3A LBD differential scanning fluorimetry, Tm shift; 0% = protein alone, 100% = glycine-bound protein | Tm shift relative to glycine control, % at 25 µM;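 active means melting temperature shift of at least 10% of the positive control shift, at one fixed dose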
Of the large screens only hits and unclear results are named; the others gave an inactive call.

Cc1ccc(-c2nc3c(C)cc(Br)cn3c2Cc2ccsc2)cc1	none (no result: Vif imaging, NR3A LBD binder)
CCOc1ccc(NC(=O)c2ccc(N3CC4CC(C3)c3cccc(=O)n3C4)c(NC(=O)c3cccnc3)c2)cc1 (centres undefined)	none
N#Cc1ccc(OCC(=O)N2CCc3ccccc32)cc1	esBAF inh 44.5
CCOc1ccc(CC(=O)NNC(=S)Nc2ccccc2)cc1Br	NR3A LBD binder 13
Cc1nc2c(Br)cc(Br)cc2cc1O	NR3A LBD binder 24
C[C@@H]1CN([C@@H](C)CO)C(=O)c2cc(C#CC3CCCCC3)cnc2O[C@@H]1CN(C)C(=O)Nc1ccccc1	none (no result: SKN-1 inh, NadD block, SMARCA2 act, Vif imaging, NR3A LBD binder)
O=C(Cc1ccccc1)Nc1ccc(NC(=O)c2ccco2)nc1	esBAF inh 46
Cc1cc2nc(CCN(Cc3cccnc3)C(=S)Nc3ccccc3)[nH]c2cc1C	none
CO[C@H]1CN(C)C(=O)c2cc(NS(=O)(=O)c3ccc(C)cc3)ccc2OC[C@H](C)N(C(=O)NC(C)C)C[C@H]1C	none (no result: SKN-1 inh, NadD block, SMARCA2 act, Vif imaging, NR3A LBD binder)
COc1ccc(-c2noc(-c3ccc(Br)o3)n2)cc1OC	esBAF inh 54
COc1ccc(C(CC(=O)c2ccc(C)cc2)Sc2ccccc2N)cc1 (centres undefined)	esBAF inh 60 (no result: NR3A LBD binder)
CSc1ccc(/C=C/C(=O)Nc2ccccc2)cc1	NR3A LBD binder 20.6
C[C@@H]1CN([C@H](C)CO)C(=O)c2cc(NC(=O)Cc3cn(C)c4ccccc34)ccc2O[C@@H]1CN(C)S(=O)(=O)c1ccc(F)cc1	none (no result: SKN-1 inh, NadD block, SMARCA2 act, Vif imaging, NR3A LBD binder)
C[C@@H](NC(=O)[C@@H]1[C@@H](CO)[C@@H]2Cn3c(ccc(-c4cccnc4)c3=O)[C@H]1N2C)c1ccccc1	none (no result: SKN-1 inh, NadD block, SMARCA2 act, Vif imaging, NR3A LBD binder)
Cc1ccc(-c2csc(NC(=S)NC(=O)c3ccco3)n2)cc1	NR3A LBD binder 20 (no result: esBAF inh)
Cn1c(=O)c2c(O)c(Cc3ccccc3)c(=O)[nH]c2n(C)c1=O	esBAF inh 53
O=C(CSc1nnc(COc2ccc(Cl)cc2)o1)NC1CC2CCC1C2 (centres undefined)	SKN-1 inh 39
CCCCOc1cccc(C(=O)Nc2ccc(NC(=O)c3cccs3)cc2)c1	NR3A LBD binder 21.9
CCOC(=O)c1nc(Nc2ccc(C(=O)O)cc2)c2ccccc2n1	NR3A LBD binder 14
CCOc1ccc(N(CC(=O)Nc2ccc(C)c(C)c2)S(C)(=O)=O)cc1	esBAF inh 83.6
O=C(Nc1ccccc1)c1nnsc1S(=O)c1ccc(Cl)cc1 (centres undefined)	esBAF inh 43.8
O=[N+]([O-])c1ccc(N2CCc3ccccc3C2)cc1	SKN-1 inh 44
Clc1ccc2oc(-c3ccccn3)nc2c1	SKN-1 inh 39 (no result: esBAF inh)
c1ccn2cc(-c3ccc4c(c3)OCCO4)nc2c1	SKN-1 inh 38 (no result: esBAF inh)
CCc1ccc(C(=O)Nc2nc(C)cs2)s1	none
CC(=O)NC(c1cccc(F)c1)c1nc(-c2cc3ccccc3o2)cs1 (centres undefined)	none (no result: NR3A LBD binder)
CC(C)NC(=O)N(C)C[C@H]1Oc2ncc(C#Cc3ccncc3)cc2C(=O)N([C@H](C)CO)C[C@@H]1C	none (no result: SKN-1 inh, NadD block, SMARCA2 act, Vif imaging, NR3A LBD binder)
O=C1C(NS(=O)(=O)c2cccs2)=C(N2CCN(c3cccc(Cl)c3)CC2)C(=O)c2ccccc21	NadD block 30.3
CCc1cc(C(=O)N2CCN(c3ncc(C(F)(F)F)cc3Cl)CC2)sc1C	none
Cn1c(O)c(N=NC(=S)Nc2ccccc2F)c2cc(S(=O)(=O)N3CCOCC3)ccc21	none
Cn1cccc1-c1nc2ccc(NC(=O)c3ccc([N+](=O)[O-])cc3)cc2[nH]1	NR3A LBD binder 27
O=C(COc1ccc([N+](=O)[O-])cc1)NNC(=O)c1cccs1	Vif imaging 53
CC(C)c1c(C(=O)N/N=C/c2cccc(OCc3ccccc3)c2)nnn1-c1nonc1N	NR3A LBD binder 24
COc1ccc(C#Cc2ccc3c(c2)O[C@@H](CN(C)C(=O)CN2CCOCC2)[C@@H](C)CN([C@@H](C)CO)S3(=O)=O)cc1	none (no result: SKN-1 inh, NadD block, SMARCA2 act, Vif imaging, NR3A LBD binder)
O=C(c1cccc(F)c1)N1CCCCN2[C@H](CO)[C@H](c3ccc(C#CC4(O)CCCC4)cc3)[C@@H]2C1	none (no result: SKN-1 inh, NadD block, SMARCA2 act, Vif imaging, NR3A LBD binder)
CCOc1ccccc1NC(=O)Nc1ccc2c(c1)CCC2	esBAF inh 48
O=C(NCCc1c[nH]c2ccccc12)c1ccc2nc[nH]c2c1	NR3A LBD binder 27
Cc1ccc(S(=O)(=O)N(C)C[C@@H]2OCCCC[C@H](C)Oc3ccc(NS(=O)(=O)c4c(C)noc4C)cc3C(=O)N([C@@H](C)CO)C[C@@H]2C)cc1	none (no result: SKN-1 inh, NadD block, SMARCA2 act, Vif imaging, NR3A LBD binder)
CCCn1cnc2c(SCc3ccccc3Cl)nc(N)nc21	esBAF inh 48
COc1ccc2nc(-c3ccccc3)nc(SC)c2c1	esBAF inh 47
COn1c(-c2ccccc2)nc2ccc(Cl)cc21	esBAF inh 65
Cc1ccc(OCCN2C(=O)CSC2=O)cc1	none
CCCn1c(N)nc2ccccc21	none
COc1cccc(NC(=O)Nc2ccc3nc(C)c(C)nc3c2)c1	NR3A LBD binder 28
C[C@@H]1CN(C(=O)c2cc(COc3cccc(C(F)(F)F)c3)on2)C[C@H](C)O1	esBAF inh 57
COc1ccc(NS(=O)(=O)c2ccc(-n3nnc4ccccc43)c([N+](=O)[O-])c2)cc1	none
CCCC1=C/C(=C/c2ccc(-c3ccccc3OC)o2)C(=O)O1	NadD block 40 (no result: esBAF inh)
C[C@@H]1CN([C@H](C)CO)C(=O)Cc2cc(NC(=O)c3ccncc3)ccc2O[C@@H]1CN(C)S(C)(=O)=O	none (no result: SKN-1 inh, NadD block, SMARCA2 act, Vif imaging, NR3A LBD binder)
Cc1ccc(NC(=O)C2Cc3ccccc3CN2C(=O)c2ccco2)cc1S(=O)(=O)N(C)C (centres undefined)	none
COc1ccc(CNc2nc3ccccc3n2C(C)C)c(O)c1	none
C[C@@H]1CN([C@@H](C)CO)C(=O)c2cc(NS(=O)(=O)c3ccc(Cl)cc3)ccc2O[C@@H](C)CCCCO[C@@H]1CN(C)C(=O)CCCN(C)C	none (no result: SKN-1 inh, NadD block, SMARCA2 act, Vif imaging, NR3A LBD binder)
C[C@H](CO)N1C[C@H](C)[C@@H](CN(C)CC2CCCC2)Oc2cc(C#CC(C)(C)O)ccc2S1(=O)=O	none (no result: SKN-1 inh, NadD block, SMARCA2 act, Vif imaging, NR3A LBD binder)
Cc1c(Cl)cccc1N=c1c([N+](=O)[O-])nn(-c2ccccc2)n1O	SKN-1 inh 52
OC(c1ccc(F)cc1)c1nc(-c2cnc3ccccc3c2)cs1 (centres undefined)	esBAF inh 48.3 (no result: NR3A LBD binder)
O=C(NCc1ccccc1)c1ccc(-c2cn[nH]c2)c2ccoc12	esBAF inh 57 (no result: NR3A LBD binder)
Cc1noc(C)c1NC(=O)N(C)C[C@H]1OCCCC[C@H](C)Oc2ccc(NC(=O)Nc3ccc(F)cc3)cc2C(=O)N([C@@H](C)CO)C[C@@H]1C	none (no result: SKN-1 inh, NadD block, SMARCA2 act, Vif imaging, NR3A LBD binder)
Oc1ccc(Nc2nc(-c3ccc4ccccc4c3)cs2)cc1	none (no result: esBAF inh, NR3A LBD binder)
CC(=O)Nc1cc2nn(-c3ccccc3)nc2cc1Cl	none (no result: esBAF inh)
CCN(CC)c1ccc(/C=N/n2nnnc2N)c(O)c1	esBAF inh 44.4
